Experimental data published in PMC5540273 (PLoS ONE, 2017).

How the values were obtained:
Settings in all cases: concentration: 1 μM, replicates: in singlicate; n = 1
ANKK1 = test system: ANKK1
ARK5 = test system: T1, ARK5
T1 construct: gene NUAK1

ASK1 = test system: T2, ASK1
T2 construct: gene MAP3K5

ASK2 = test system: T3, ASK2
T3 construct: gene MAP3K6

AURKA = test system: AURKA
AURKB = test system: AURKB
AURKC = test system: AURKC
AXL = test system: AXL
BIKE = test system: T4, BIKE
T4 construct: gene BMP2K

BLK = test system: BLK
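Further: KINOMEscan kinase panel screen.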

Row | Structure (SMILES) | %Inh (ANKK1) | %Inh (ARK5) | %Inh (ASK1) | %Inh (ASK2) | %Inh (AURKA) | %Inh (AURKB) | %Inh (AURKC) | %Inh (AXL) | %Inh (BIKE) | %Inh (BLK)
1 | Cl.O=C(Nc1cccc(-c2nn3ncccc3c2-c2ccnc(Nc3cccnc3)n2)c1)c1c(F)cccc1F [GSK312879] | 16% | 0% | 0% | 13% | 0% | 24% | 19% | 11% | 31% | 2%
2 | COc1cc2ncnc(Nc3ccc4nc(-c5ccccc5)[nH]c4c3)c2cc1OC.Cl [GW282450] | 16% | 0% | 0% | 0% | 99.1% | 28% | 48% | 23% | 14% | 26%
3 | CC(=O)Nc1nc2cnc(Nc3cc(NC(=O)c4cccc(CCC#N)c4)ccc3C)nc2s1 | 0% | 7% | 0% | 16% | 12% | 18% | 7% | 0% | 10% | 0%
4 | CS(=O)(=O)c1ccc(-c2nc3n(c2-c2ccncc2)CCC3)cc1 [SKF-105942] | 0% | 8% | 11% | 0% | 0% | 34% | 0% | 0% | 3% | 9%
5 | Cn1ccc2ncnc(Oc3ccc(NC(=O)Nc4ccccc4)cc3)c21 | 0% | 4% | 16% | 0% | 15% | 93.7% | 84% | 0% | 0% | 2%
6 | Nc1nc(-c2nccs2)c(-c2ccnc3ccccc23)s1 [GW693542] | 6% | 0% | 5% | 0% | 0% | 0% | 0% | 42% | 4% | 42%
7 | COc1ccc(Nc2nccc(-c3cccc(NC(=O)c4cc5cc(F)ccc5[nH]4)c3)n2)cc1 [GSK1229782] | 0% | 28% | 0% | 0% | 16% | 0% | 66% | 9% | 57% | 41%
8 | O=S(=O)(c1ccc(-c2ccnc3[nH]ccc23)cc1)N1CCCC1 [GSK846226] | 0% | 0% | 3% | 14% | 13% | 20% | 60% | 46% | 87% | 0%
9 | O=C(Nc1ccccc1)Nc1cccc(Oc2ccc3nccn3n2)c1 | 0% | 0% | 0% | 0% | 0% | 8% | 26% | 7% | 0% | 0%
10 | CCn1c(-c2cccnc2O)nc2cnccc21 [SB-736715] | 0% | 0% | 0% | 0% | 8% | 0% | 0% | 38% | 0% | 0%
11 | COc1ccc(CNC(=O)NC2CCN(c3ccnc(Nc4cc(OC)c(OC)c(OC)c4)n3)C2)cc1 (stereo not shown) [GSK1379748] | 33% | 25% | 0% | 12% | 79% | 84% | 60% | 8% | 25% | 0%
12 | Cc1ccc(-c2cc(-c3c[nH]nc3-c3ccccn3)ccn2)cc1 [GW684088] | 0% | 94.7% | 0% | 0% | 2% | 0% | 10% | 5% | 20% | 0%
13 | Cc1c(O)cccc1Nc1ccnc2ccc(C(F)(F)F)cc12.Cl [GW466413] | 0% | 10% | 0% | 0% | 0% | 34% | 0% | 1% | 4% | 66%
14 | Cc1cccc(-c2nc(Nc3cccc(C(N)=O)c3)c3ccccc3n2)n1 [GW876019] | 0% | 6% | 17% | 0% | 0% | 30% | 12% | 0% | 11% | 21%
15 | COc1ccc2nc(-c3cccc(C)n3)nc(Nc3ccncc3)c2c1 [GSK204919] | 0% | 6% | 8% | 0% | 0% | 3% | 6% | 2% | 3% | 31%
16 | Cc1csc(-c2nc(Nc3ccncc3)c3ccccc3n2)n1 [GW869640] | 18% | 0% | 11% | 37% | 41% | 45% | 1% | 0% | 0% | 5%
17 | CCn1c(-c2ccccn2)nc2cnccc21 [SB-736398] | 0% | 0% | 17% | 0% | 0% | 3% | 7% | 12% | 16% | 9%
18 | O=C(O)COc1ncnc2cc(-c3ccc4[nH]ncc4c3)sc12 | 12% | 0% | 0% | 0% | 45% | 28% | 0% | 21% | 0% | 1%
19 | CCCc1ccc(S(=O)(=O)NC2CCN(c3ccnc(Nc4ccc(F)cc4)n3)C2)cc1 (stereo not shown) [GSK1379715] | 0% | 0% | 2% | 0% | 0% | 29% | 5% | 12% | 0% | 0%
20 | COc1cccc(-c2cc(-c3c[nH]nc3-c3ccccn3)ccn2)c1 [GW680338] | 13% | 0% | 0% | 27% | 0% | 0% | 89% | 7% | 54% | 8%

Row | Structure (SMILES) | %Inh (ANKK1) | %Inh (ARK5) | %Inh (ASK1) | %Inh (ASK2) | %Inh (AURKA) | %Inh (AURKB) | %Inh (AURKC) | %Inh (AXL) | %Inh (BIKE) | %Inh (BLK)
21 | Clc1cc(Cl)cc(Nc2ccnc(Nc3cc(Cl)cc(Cl)c3)n2)c1 [GSK175726] | 18% | 8% | 4% | 3% | 90% | 0% | 13% | 2% | 8% | 6%
22 | Cc1cc(NCC(c2ccccc2)c2ccccc2)nc(NCc2ccc(C(F)(F)F)cc2)n1 [GW497681] | 9% | 13% | 0% | 0% | 7% | 15% | 8% | 0% | 0% | 25%
23 | CN(C)CCN(C)C(=O)c1cc(-c2ccncc2)c(-c2ccc(Cl)c(O)c2)o1.Cl.Cl [SB-710397] | 0% | 0% | 18% | 0% | 0% | 9% | 0% | 8% | 13% | 12%
24 | COc1cc2nccc(Nc3ccc(NC(=O)c4ccc(C)cc4)c(O)c3)c2cc1OC.Cl [GW440132] | 0% | 0% | 0% | 0% | 7% | 50% | 57% | 0% | 7% | 95.5%
25 | COC(=O)c1c(-c2ccccc2)c2cc(OC)ccc2c(=O)n1Cc1ccccc1 | 0% | 27% | 0% | 37% | 25% | 22% | 0% | 0% | 0% | 0%
26 | CC(C)(C)c1ccc(C(=O)Nc2cn3cc(Cl)ccc3n2)cc1 | 0% | 0% | 86% | 0% | 0% | 64% | 17% | 0% | 0% | 0%
27 | Cn1ccc2ncnc(Oc3cccc(C(=O)Nc4ccccc4)c3)c21 | 28% | 14% | 0% | 0% | 21% | 0% | 26% | 3% | 14% | 1%
28 | COc1ccccc1-c1ccc2c(NC(=O)C3CC3)n[nH]c2n1 [SB-711239] | 9% | 0% | 11% | 17% | 0% | 0% | 0% | 12% | 0% | 6%
29 | COc1ccc(C2=C(Nc3cccc(C(=O)O)c3)C(=O)NC2=O)cc1 [SB-390765] | 6% | 5% | 9% | 21% | 18% | 26% | 0% | 19% | 18% | 0%
30 | Cc1nnc(-c2ccc3occ(-c4ccc(S(C)=O)cc4)c3c2)[nH]1 (stereo not shown) | 28% | 6% | 0% | 3% | 25% | 49% | 0% | 24% | 0% | 0%
31 | Fc1cccc(COc2nnc(-c3ccc4c(c3)CCO4)o2)c1 | 0% | 5% | 0% | 23% | 15% | 37% | 0% | 0% | 0% | 0%
32 | Cc1cccc(-c2nc(-c3ccc(S(C)(=O)=O)cc3)sc2-c2ccnc(NCCc3ccccc3)c2)c1 | 7% | 11% | 0% | 0% | 0% | 14% | 0% | 0% | 9% | 16%
33 | Cc1ccc(NC(=O)Nc2cc(C(C)(C)C)nn2-c2ccccc2)cc1 [GSK1014915] | 0% | 0% | 1% | 22% | 0% | 17% | 18% | 2% | 22% | 20%
34 | Cc1cc(N2Cc3ccccc3C2)nc(Nc2ccc(S(=O)(=O)N3CCOCC3)cc2)n1.Cl [GSK1669917] | 24% | 0% | 0% | 0% | 0% | 0% | 0% | 0% | 9% | 16%
35 | Cn1cncc1-c1ccc2ncnc(Nc3ccc(OCc4ccccc4)cc3)c2c1 [GW320571] | 0% | 72% | 16% | 7% | 0% | 100% | 38% | 10% | 23% | 13%
36 | Cc1ccc(NC(=O)Nc2cccc(Cl)c2)cc1-c1ccc(C(=O)Nc2ccncc2)cc1 [GSK1398468] | 17% | 6% | 2% | 0% | 15% | 14% | 44% | 0% | 29% | 0%
37 | Cc1c(Cn2ccn3c(=O)cc(N4CCOCC4)nc23)cccc1C(F)(F)F [GSK2289044] | 6% | 9% | 4% | 7% | 7% | 0% | 3% | 7% | 0% | 0%
38 | Cc1cc(-c2ccc3c(c2)CC[C@@H](N[C@@H](C)c2ccccc2)C3)cnc1N.Cl [GW412617] | 69% | 13% | 33% | 0% | 0% | 35% | 26% | 33% | 40% | 13%
39 | CS(=O)(=O)c1ccc(-c2c(-c3ncn[nH]3)sc(N3CCOCC3)c2C#N)cc1 | 0% | 1% | 0% | 0% | 22% | 0% | 2% | 0% | 6% | 8%
40 | COc1ccccc1CNC(=O)c1cc(C(=O)c2ccccc2C)c[nH]1 [GSK364507] | 0% | 10% | 0% | 2% | 100% | 22% | 11% | 8% | 0% | 17%
